{"source": "PubChem BioAssay (EPA / NIEHS)", "note": "More than one record can exist for a structure, and the calls need not agree. Active and inactive are the calls of the source. How the source made its calls: active means hit-call score of the fitted dose curve at least 0.9, where 1 is the maximum; inactive means score below 0.9."}
{"read-out": "Collagen I, COL1A1 (gene 1277)", "test": "BSK_hDFCGF_CollagenI: BioMAP Diversity Plus: hDFCGF Assay for Collagen I Biomarker Activity (AID 2284250)", "conditions": "primary human foreskin fibroblasts", "procedure": "BSK_hDFCGF is a cell-based, multiplexed-readout assay that uses foreskin fibroblast, a human skin primary cell, with measurements taken at 24 hours after chemical dosing in a 96-well plate.BSK_hDFCGF_CollagenI is an assay component measured in the BSK_hDFCGF assay. It measures Collagen I antibody related to regulation of gene protein expression using ELISA technology.Data from the assay component BSK_hDFCGF_CollagenI was analyzed at the endpoint, BSK_hDFCGF_CollagenI, in the positive analysis fitting direction relative to DMSO as the negative control and baseline of activity. Using a type of binding reporter, gain or loss-of-signal activity can be used to understand protein changes. To generalize the intended target to other relatable targets, this assay endpoint is annotated to the 'cell adhesion molecules' intended target family, where the subfamily is 'collagen'.\nThe levels of cell surface (or secreted, indicated by the prefix \"s\") biomarker endpoints were measured by ELISA. Overt cytotoxicity to cells in confluent adherent cultures (all systems other than the BT system) was assessed by measuring total protein levels using sulforhodamine B (SRB) staining in parallel cultures at the time of biomarker measurements, indicated as SRB endpoints. For proliferation assays for adherent cell types, individual cell types are cultured at sub-confluence and relative cell numbers quantified by SRB staining at time points optimized for each system (48 h: 3C and CASM3C systems; 72 h: BT and HDF3CGF systems; 96 h: SAg system). SRB was performed by staining cells with 0.1% SRB after fixation with 10% TCA and reading wells at 560 nm.Viability and proliferation of PBMC (T cells) was quantified by Alamar Blue reduction for the SAg and BT systems. For PBMC viability (referred to as PBMC Cytotoxicity within the assay endpoint names), cells were plated (75,000/well in a 96-well plate) and then chemical samples added for 1 h before addition of activators, SEB and TSST-1 (20 ng/mL final concentration each). Cells were incubated for 90 h. Then, Alamar Blue (20 uL/well) (Invitrogen, Cat DAL1100) was added for 6 h, and the plates were read with a fluorescence microplate reader at 546/580 nm (excitation/emission). For PBMC proliferation, cells were plated and activated as above but incubated for only 16 h prior to addition of Alamar Blue. Plates were read after 6 h."}
{"molecule": "COc1ccc(C(=O)c2ccccc2O)c(O)c1", "outcome": "inactive"}
{"molecule": "CC(C)C1OCCN1CCOC(=O)NCCCCCCNC(=O)OCCN1CCOC1C(C)C", "note": "(stereo unspecified)", "AC50": "1.44 µM (active)", "outcome": "inactive"}
{"molecule": "O=[N+]([O-])c1cc(S(=O)(=O)Nc2ccccc2)ccc1Nc1ccccc1", "outcome": "inactive", "AC50": "3.86 µM (active)"}
{"molecule": "OC(C(F)(F)F)(C(F)(F)F)C(O)(C(F)(F)F)C(F)(F)F", "AC50": "30 µM (active)", "outcome": "inactive"}
{"molecule": "CCC[Si](OC(C)=O)(OC(C)=O)OC(C)=O", "outcome": "inactive"}
{"molecule": "Cc1c(C(N)=O)cc([N+](=O)[O-])cc1[N+](=O)[O-]", "outcome": "inactive"}
{"molecule": "CCCCC(CC)COC(=O)C=Cc1ccc(OC)cc1", "note": "(stereo unspecified)", "outcome": "inactive", "AC50": "9.37 µM (active)"}
{"molecule": "CN(C)Cc1cc(C(C)(C)C)c(O)c(C(C)(C)C)c1", "outcome": "inactive"}
{"molecule": "COc1cc(CNC(=O)CCCC/C=C/C(C)C)ccc1O", "outcome": "inactive"}
{"molecule": "COc1ccccc1Oc1c(NS(=O)(=O)c2ccc(C(C)(C)C)cc2)nc(-c2ncccn2)nc1OCCO", "outcome": "inactive"}
{"molecule": "CC[N+](CC)(CC(=O)Nc1c(C)cccc1C)Cc1ccccc1", "note": "(tested in a mixture with another compound)", "outcome": "inactive"}
{"molecule": "C1CN(CCOCCN2CCOCC2)CCO1", "outcome": "inactive"}
